In PubChem BioAssay (NCI) one finds growth data, which are given here for 11 molecules.

“And” between values parts separate entries of the source, which are not always exact repeats. Equal entries are not always repeated. About 83,000 compounds went through this panel and 20% of them were active in at least one assay; those are over-represented in the sample as a whole.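 Plates (96-well) were seeded with cells, treated with compound at one concentration, and incubated for 48 hours before percent growth was determined.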 The source made the active and inactive calls. How the source made its calls: active means growth percent below 10; inactive means the rest.

Test in all cases: NCI-60 one-dose screen, 48 h (100 = growth as untreated, 0 = no growth, -100 = all killed)
What all share (settings): 10 µM unless noted

For assay [1], the system named is SR leukemia.
For assay [2], the system named is RPMI-8226 leukemia.
Assay [3] has as its system OVCAR-8 ovarian.
Assay [4] has as its system OVCAR-5 ovarian.
Assay [5] concerns OVCAR-4 ovarian.
For assay [6], the system named is SK-OV-3 ovarian.
Assay [7] concerns IGROV1 ovarian.
In assay [8] the test system is OVCAR-3 ovarian.
Assay [9] relates to HS 578T breast.
Assay [10] deals with NCI/ADR-RES ovarian.

Regarding `C#C[C@]1(O)CC[C@H]2[C@@H]3CC=C4c5sc(Nc6cc(Cl)ccc6OC)nc5CC[C@]4(C)[C@H]3CC[C@@]21C`, the growth in [1] was 3.9% (active); in [2], -35.1% (active); in assay [3] it was 52.5% (inactive); in assay [4] it was 67.5% (inactive); in assay [5], 52.5% (inactive); in [6], -6.24% (active). Further, the growth in [7] is 43.5% (inactive); in assay [8] it was 25.3% (inactive); in assay [9] it was -7.86% (active); in assay [10], 56.4% (inactive).
As to `O=C(CSc1nc2ccccc2c(=O)n1-c1ccc(Cl)c(Cl)c1)Nc1ccc(S(=O)(=O)Nc2ccc(Cl)nn2)cc1`, the growth in assay [1] was 108% (inactive); in assay [2] it was 106% (inactive); in [3], 94% (inactive); in assay [4], 91.1% (inactive); in assay [5], 97.7% (inactive); in [6] it was 88.8% (inactive). Further, the growth in assay [7] was 95.8% (inactive); in [8] it was 106% (inactive); in [9] it was 91.2% (inactive); in [10], 99.8% (inactive).
For the molecule `C/C(=C(\c1ccc(O)cc1)c1ccc(OCCN2CCCCCC2)cc1)c1ccc(Cl)cc1`, the growth in assay [1] was -24.9% (active); in assay [2] it was -2.67% (active); in [3] it was -73.5% (active); in [4], -56.3% (active); in assay [5], -59.8% (active); in assay [6] it was -85.5% (active). For the same molecule, the growth was -65.1% (active) in assay [7], -73.3% (active) in assay [8], -46.2% (active) in assay [9] and -72.7% (active) in assay [10].
As for `CC(C)(O)c1cncc(-c2ccc3ncc(C#N)c(N4CCc5cc(F)c(Cl)cc54)c3c2)c1`, the growth is 11.8% (inactive) in assay [1]; 13.5% (inactive) in assay [2]; 11.1% (inactive) in assay [3]; 16.7% (inactive) in assay [4]; -1.6% (active) in assay [5]; -22.1% (active) in assay [6]. Also, the growth in assay [7] is -14.5% (active); in [8] it was 9.12% (active); in assay [9], -28% (active); in assay [10], 14.8% (inactive).
`Cc1[nH]c(C(=O)Nc2ccc(C(N)=O)cc2N2CCOC(C)C2)c(Cl)c1Cl` (stereo not given): the growth in assay [1] is 101% (inactive); in [2], 107% (inactive); in assay [3], 96.8% (inactive); in assay [4] it was 98.1% (inactive); in assay [5] it was 97.9% (inactive); in assay [6] it was 102% (inactive). For the same molecule, the growth in [7] was 92.2% (inactive); in [8] it was 109% (inactive); in [9], 94.7% (inactive); in [10], 93.7% (inactive).
In the case of `CN1CCN(c2ccc(Nc3nc(NCCCNS(=O)(=O)c4ccc(C(F)(F)F)cc4)c4sccc4n3)cc2)CC1`, the growth in assay [1] is 7.01% (active); in assay [2], -9.61% (active); in assay [3], -72.2% (active); in [4] it was -3% (active); in assay [5], -35% (active); in assay [6], -37% (active). Besides, the growth in assay [7] is -6.63% (active); in assay [8], -74.1% (active); in [9] it was -35% (active); in assay [10] it was -2.63% (active).
Consider `C/C=C/CC(C)C(O)[C@H](NC(=O)[C@@H]1CCCN1C(=O)[C@](C)(CC)NC(=O)CCCCCCCCC)C(=O)N[C@@](C)(CC)C(=O)N[C@@H](CCC(N)=O)C(=O)N[C@H](CCC(N)=O)C(=O)NC(C)(C)C(=O)NC(C)(C)C(=O)N[C@@H](CCC(N)=O)C(=O)N[C@H](CC(C)C)C(=O)N[C@H](CO)CC(C)C` (stereo not given in full), for which the growth in assay [1] is 12.6% (inactive) and 1.7% (active); in assay [2], 50.5% (inactive) and -38.3% (active); in assay [3], 42.1% (inactive) and -54.9% (active); in assay [4], 71% (inactive) and -92% (active); in [5], 86.8% (inactive) and 43.1% (inactive); in assay [6] it was 107% (inactive) and 19.3% (inactive). Besides, the growth was 52.1% (inactive) and -14.1% (active) in assay [7]; 7.49% (active) in [8]; 6.26% (active) and -64.4% (active) in assay [9]; 71.4% (inactive) and -70.3% (active) in [10].
Turning to `O=C(Nc1cccc(C(F)(F)F)c1)N1CCN(c2cc(-c3cn(-c4ccccc4)nc3-c3cccc(O)c3)ccn2)CC1`, the growth in assay [1] is 27.6% (inactive); in [2] it was 27.8% (inactive); in assay [3], 31.4% (inactive); in assay [4], 82.3% (inactive); in assay [5], 24.9% (inactive); in assay [6] it was 84.7% (inactive). The growth was 43.3% (inactive) in [7], 54.4% (inactive) in assay [8], 53.5% (inactive) in [9] and 28.5% (inactive) in assay [10].
Regarding `CC1(C)C=Cc2cc(/C(N)=N/C(N)=N/c3nc4ccccc4s3)ccc2O1`, the growth in assay [1] is 6.81% (active); in assay [2], 80.2% (inactive); in assay [3], 76.5% (inactive); in assay [4], 95.9% (inactive); in assay [5], 82.7% (inactive); in [6], 124% (inactive). The growth was 52.5% (inactive) in assay [7], 103% (inactive) in [8], 101% (inactive) in assay [9] and 81.7% (inactive) in [10].
For the molecule `COc1ccc(C2c3[nH]c4ccc(Cl)cc4c3CCN2c2oc(CO)nc2C#N)cc1` (stereo not given), the growth in [1] is 17.4% (inactive); in assay [2] it was 46.3% (inactive); in assay [3] it was 45.9% (inactive); in assay [4], 78.1% (inactive); in [5], 69.7% (inactive); in [6], 101% (inactive). The growth is 39.4% (inactive) in assay [7], 46.7% (inactive) in [8], 69.1% (inactive) in assay [9] and 43% (inactive) in [10].
Turning to `Cc1ccc2c(n1)C(=O)C(Cl)=C(Nc1ccc(C#N)cc1)C2=O`, the growth in assay [1] is 15.3% (inactive); in assay [2], 55.1% (inactive); in [3] it was 91.5% (inactive); in assay [4], 106% (inactive); in assay [5] it was -98.5% (active); in [6], 106% (inactive). Besides, the growth in [7] is 68.4% (inactive); in [8], 4.24% (active); in [9], 97.7% (inactive); in assay [10], 98% (inactive).
